Reference: PubChem BioAssay (NCATS)
Inconclusive results are not listed. The source made the active and inactive calls. Unless noted, how the calls were made is not given here.

Tests used:
[1] = qHTS Assay for Identifying Gametocytocidal Compounds (AID 743244; active means well fitted curve in the direction sought with a large enough effect; an effect the other way counts as inactive or inconclusive; further: potency means the concentration at half of the fitted maximal effect;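 on max response: on the % scale 0 is the no-effect control and ±100 the full control effect; actives lower the fluorescent signal which means gametocytes are killed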); conditions: P. falciparum 3D7 stage III-V gametocytes, alamarBlue, 72 h; max response: stronger effect = lower value
How it was run: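 Stage III-V P. falciparum 3D7 gametocytes, 20,000 per well, were exposed to compounds for 72 h at 37C, 5% CO2. AlamarBlue was then added for 24 h and viability was read as fluorescence at Ex 525/Em 598 nm.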

[2] = qHTS profiling for inhibitors of Plasmodium falciparum (3D7) proliferation (AID 743322);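 further: infected erythrocytes exposed to compound for 72 h before lysis; 100% = DMSO vehicle wells and 0% = 0.29 µM artemisinin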; conditions: P. falciparum 3D7 proliferation; at 28.7 µM (top of the series)
How it was run: (§1)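 Erythrocytes infected with P. falciparum (0.3% parasitemia, 2.5% hematocrit) incubated with compounds 72 h at 37 C, 5% CO2. Lysis with saponin/Triton buffer containing SYBR Green I, overnight at room temperature in the dark; DNA fluorescence (485/535 nm) normalised to 0.29 uM artemisinin and DMSO.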

[3] = qHTS profiling for inhibitors of Plasmodium falciparum (DD2) proliferation (AID 743323); conditions: lower = more inhibition; at 28.7 µM (top of the series)
How it was run: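 Parasite proliferation measured via DNA-dye fluorescence, as uninfected erythrocytes lack DNA. Cultures at 0.3% parasitemia and 2.5% hematocrit incubated 72 h with compound; signal scaled between vehicle and 0.29 uM artemisinin wells.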

[4] = qHTS profiling of the MIPE4 collection as inhibitors of Plasmodium falciparum (3D7) proliferation (AID 743344);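 further: scaled between DMSO vehicle wells and 0.29 µM artemisinin as full inhibition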; conditions: P. falciparum 3D7 in erythrocytes, SYBR Green DNA fluorescence, 72 h; at 28.5 µM (top of the series) unless noted
How it was run: as §1

[5] = qHTS profiling of the MIPE4 collection as inhibitors of Plasmodium falciparum (DD2) proliferation (AID 743345); conditions: P. falciparum Dd2 in erythrocytes, SYBR Green DNA, 72 h; at 28.5 µM (top of the series) unless noted
How it was run: as §1

[6] = qHTS profiling of the MIPE4 collection as inhibitors of Plasmodium falciparum (DD2) proliferation (Rep 2) (AID 743346); conditions: P. falciparum Dd2 in erythrocytes, SYBR Green DNA, 72 h; at 28.5 µM (top of the series) unless noted
How it was run: as §1

[7] = qHTS profiling of the MIPE4 collection as inhibitors of Plasmodium falciparum (HB3) proliferation (AID 743347);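 further: plate controls were DMSO vehicle wells for no effect and artemisinin wells for full effect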; conditions: P. falciparum HB3 in erythrocytes, SYBR Green DNA, 72 h; at 28.5 µM (top of the series) unless noted
How it was run: as §1

[8] = High-throughput drug toxicity screening in the BPDCN cell line Gen2.2 (AID 1224824); conditions: Gen2.2 BPDCN cells; at 45.8 µM (top of the series) unless noted;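 further: cells exposed to compounds for 48 h before reading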
How it was run: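 Seed 500 exponentially growing Gen2.2 cells/well; add compounds by pin tool; incubate 48 h, 37 °C, 5% CO2; add CellTiter-Glo, 15 min RT; read luminescence. % activity vs DMSO (100%) and bortezomib (0%).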

[9] = High-throughput drug toxicity screening in the BPDCN cell line Cal-1 (AID 1224825); conditions: Cal-1 BPDCN cell viability, qHTS; at 45.8 µM (top of the series) unless noted
How it was run: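 Exponentially growing Cal-1 cells, 500 per well in phenol red-free RPMI with 10% FBS, were exposed to compounds for 48 h at 37 °C, 5% CO2. Viability was read by CellTiter-Glo luminescence and normalised to DMSO (100%) and 9.2 uM bortezomib (0%).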

[10] = qHTS assay for measurement of the activity of small molecule inhibitors on Zika virus induced Caspase-3 activity in human iPSC derived neural progenitor cells (hNPCs) (AID 1224857; active means well fitted curve in the direction sought with a large enough effect; an effect the other way counts as inactive or inconclusive; further: % of control where 0% means no effect; nearly all actives have a fitted effect of over 65% in size)
How it was run: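 Human iPSC-derived neural progenitor cells pretreated 1 hr with compounds, then infected with Zika virus (2 FFU/cell) for 6 hours at 37 C. Caspase-3/7 measured by Caspase-Glo luminescence; % inhibition calculated from induction scaled to uninfected (0%) and infected (100%) wells.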

[11] = qHTS assay for measurement of the activity of small molecule inhibitors on Zika virus induced Caspase-3 activity in human astrocytoma cells (AID 1224859; active means well fitted curve in the direction sought with a large enough effect; an effect the other way counts as inactive or inconclusive;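 further: plate controls were ZIKV-infected untreated cells for no effect and uninfected cells for full effect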)
How it was run: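 SNB-19 astrocytoma cells, 250/well, pretreated 1 h with compounds, then Zika virus at 2 FFU/cell for 6 h at 37 C; Caspase-Glo 3/7 luminescence after 30 min; percent inhibition normalised to uninfected and infected controls.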

[12] = qHTS profiling for inhibitors of Plasmodium falciparum (HB3) proliferation (AID 743324; active means well fitted curve in the direction sought with a large enough effect; an effect the other way counts as inactive or inconclusive;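 further: 100% = DMSO vehicle wells and 0% = artemisinin-treated control wells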); conditions: Plasmodium falciparum HB3 blood-stage proliferation; at 28.7 µM (top of the series)
How it was run: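 P. falciparum HB3 grown in erythrocytes (0.3% parasitemia, 2.5% hematocrit final) with compound for 72 h at 37 C, 5% CO2. Parasite DNA detected by SYBR Green after saponin/triton lysis overnight; normalized to 0.29 uM artemisinin and DMSO.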

Structure (SMILES)	max response [1]	remaining parasite growth % (stronger effect = lower value) [2] [%]	activity, percent of control [3] [%]	parasite growth, % of DMSO control [4]	parasite growth remaining, % of DMSO control (lower = more inhibition) [5]	parasite growth, % of control (lower = inhibition) [6]	growth, % of control [7]	cell viability, % of control (lower = more cytotoxic) [8]	viability (% of control) [9]	Potency [10]	Potency [11]	Potency [1]	remaining proliferation (% of control), lower = more inhibition [12] [%]
CC(=O)OCC(=O)[C@@]1(O)[C@H](C)C[C@H]2[C@@H]3C=C(C)C4=Cc5c(cnn5-c5ccccc5)C[C@]4(C)[C@@H]3[C@@H](O)C[C@@]21C	-18.2% (inactive)	-0.774	-0.0557	6.78%	6.63%	21.4%	10.8%	102%	45.8%	inactive	inactive	–	–
Cc1cnc(-c2cnc(NCCNc3ccc(C#N)cn3)nc2-c2ccc(Cl)cc2Cl)[nH]1	11.2% (inactive)	89	90.2	34.7%	76.5%	40.9%	27.2%	229%	38.3%	inactive	inactive	–	–
Cc1ccc(C(=O)Nc2ccc(CN3CCN(C)CC3)c(C(F)(F)F)c2)cc1C#Cc1cnc2cccnn12	–	-1.18	0.143	6.07%	7.34%	13%	8.37%	10.5%	3.63%	inactive	inactive	18.7 µM (active)	–
COC(=O)C[C@](O)(CCCC(C)(C)O)C(=O)O[C@@H]1C(OC)=C[C@]23CCCN2CCc2cc4c(cc2[C@H]13)OCO4	–	–	–	–	–	–	–	131%	134%	inactive	inactive	–	–
COc1cc(=C2C=c3ccccc3=N2)[nH]c1=Cc1[nH]c(C)cc1C	–	2.05	1.12	4.63%	7.38%	15.9%	5.2%	17.7%	3.02%	inactive	inactive	7.43 µM (active)	1.42
CN(c1ncccc1CNc1nc(Nc2ccc3c(c2)CC(=O)N3)ncc1C(F)(F)F)S(C)(=O)=O	3.79% (inactive)	12.7	9.35	12.5%	14.1%	30.9%	10.4%	12.1%	4.76%	inactive	inactive	–	5.89
CC(=O)c1c(C)c2cnc(Nc3ccc(N4CCNCC4)cn3)nc2n(C2CCCC2)c1=O	–	0.348	4.74	5.54%	6.84%	9.82%	2.45%	8.1%	3.89%	inactive	inactive	7.43 µM (active)	0.446
CCCNC(=O)Nc1ccc(Oc2ncnc3cc(OC)c(OC)cc23)cc1Cl	–	–	–	–	–	–	–	69.6%	92.7%	inactive	inactive	–	–
C=CC(=O)N1CCC[C@@H](n2nc(-c3ccc(Oc4ccccc4)cc3)c3c(N)ncnc32)C1	–	–	–	–	–	–	–	43.2%	6.59%	inactive	–	–	–
C[C@]1(CO)CN(c2cc(C(=O)Nc3ccc4c(c3)-c3c(c(C(N)=O)nn3-c3ccc(F)cc3)CC4)c(Cl)cn2)C[C@@]1(C)CO	-20.6% (inactive)	50.5	56.4	11.4%	17.1%	38.3%	9.48%	27.2%	6.89%	inactive	inactive	–	6.49
Fc1cc(-c2cccc3ncc(-c4cnn(C5CCNCC5)c4)nc23)cc(F)c1CN1CCOCC1	–	–	–	–	–	–	–	5.16%	5.7%	inactive	inactive	–	–
Nc1nccc(Oc2ccc(NC(=O)c3c[nH]cc(-c4ccc(F)cc4)c3=O)cc2F)c1Cl	-5.48% (inactive)	7.57	18.6	4.72%	50.4%	8.39%	6.32%	7.66%	5.21%	inactive	inactive	–	1.21
Cc1cc(Nc2cc(N3CCN(C)CC3)nc(C=Cc3ccccc3)n2)n[nH]1	–	0.147	3.11	5.15% [at 57.5 µM]	6.9% [at 57.5 µM]	8.07% [at 57.5 µM]	2.5% [at 57.5 µM]	9.99% [at 92.2 µM]	3.23% [at 92.2 µM]	inactive	inactive	8.33 µM (active)	0.814
O=C(NCCS(=O)(=O)c1ccc(C(F)(F)F)cn1)c1ccc(Cl)cc1	12.1% (inactive)	98.8	98.7	127%	103%	82.3%	84.8%	146%	123%	inactive	inactive	–	99.7
CC(C)C[C@H](NC(=O)CNC(=O)c1cc(Cl)ccc1Cl)B(O)O	–	-0.752	-0.333	5.16%	7.7%	7.79%	3.75%	2.43%	4.79%	inactive	inactive	18.7 µM (active)	–
COc1cccc2nc(-c3cccs3)nc(NN3C(=O)C=C(C)C3=O)c12	19.8% (inactive)	92.8	81.6	27.1%	90.8%	18.1%	6.3%	4.3%	3.16%	inactive	inactive	–	87.8
CCOC(=O)C1=C(C)NC2=C(C(=O)CC(C)(C)C2)C1c1ccc(-c2ccccc2)cc1 (stereo unspecified)	–	–	–	–	–	–	–	5.24%	4.47%	inactive	inactive	–	–
CC(C)c1ccc(Cn2ccc3c4c(N)nc(NC5CC5)nc4ccc32)cc1	–	-2.55	-1.01	4.63%	6.19%	15.1%	3.42%	3.92%	4.41%	inactive	inactive	14.8 µM (active)	-1.47
